# From PubChem BioAssay (Tox21)
# Inconclusive results are not listed. Active and inactive are the calls of the source. Calls come from the whole dose curve; as a rule, active = well fitted cell-killing curve with a large enough effect in the repeat runs; inconclusive = weak or mixed curves, or effect the other way; inactive = flat fitted curve, though single readings scatter.
# Assay: qHTS assay to identify small molecule antagonists of the constitutive androstane receptor (CAR) signaling pathway - cell viability counter screen (AID 1224837); note: nearly all actives have a fitted effect of over 45% in size
# Conditions: HepG2-CYP2B6-hCAR viability, CellTiter-Fluor, 23 h, co-treated with 50 nM CITCO; series mostly up to 92.4 µM; activity change, negative = cytotoxicity: at the top concentration
# From the text: National Center for Advancing Translational Sciences [NCATS]
# NIH Chemical Genomics Center [NCGC]
# U.S. Environmental Protection Agency [EPA]
# National Institutes of Environmental Health Sciences [NIEHS]
# National Toxicology Program [NTP]
# U.S. Food and Drug Administration [FDA]
# The constitutive androstane receptor (CAR) is a nuclear receptor which regulates multiple drug metabolizing enzymes (DMEs) and transporters. Activating CAR will generally increase the transcription and subsequent translation of CYP2B6 and CYP3A4. These two DMEs represent about 50% of the drug metabolizing potential in the body. When CAR is deactivated, the metabolizing potential in the body will decrease, subsequently increasing the toxicity in the body or lowering the therapeutic potential of a pro-drug. Recently, there have also been studies performed indicating CARs role in energy metabolism and cancer therapy. Therefore, inhibiting CARs activity could have a potential effect on diabetes and cancer. Identifying environmental toxins and compounds which modulate CAR, through the use of the Tox21 10K compound collection, will be an important step in determining the toxicity and potential therapeutic effects these factors will have on the human body. To differentiate true CAR antagonists from cytotoxic substances, the assay is multiplexed with a cell viability assay.
# Tox21 Assay Protocol Summary:
# A double-stable (hCAR and CYP2B6-2.2kb) transfected cell line, derived from human hepatoma (HepG2) cells, was utilized for the duration of the quantitative high-throughput screens. The HepG2-CYP2B6-hCAR cells were dispensed at 2500 cells/4 uL/well in 1536-well white solid bottom plates using a Multidrop Combi. After the assay plates were incubated at 37 C/5% CO2 for 4 hrs, 23 nL of compounds at 15 concentrations (from 5-48 columns) or positive control (from 1 to 4 columns) were transferred to the assay plates using a Pintool station. One uL of CITCO (final concentration = 50 nM) was added, using a Flying Reagent Dispenser, inside each well. After a 23 hr incubation period at 37 C/5% CO2, 1 uL of CellTiter-Fluor reagent was added into each well of the assay plates using a Flying Reagent Dispenser. The fluorescence intensity in the plates was then measured using a ViewLux plate reader.
# % is set by controls: 0 for no effect and ±100 for the full control effect; potency is the fitted concentration of half-maximal effect.
SMILES,"activity change, negative = cytotoxicity",Potency
CN(C)c1ccc(C(c2ccccc2)c2ccc(N(C)C)cc2)cc1,-1.51% (inactive),
Nc1ccc(N)c2c1C(=O)c1ccccc1C2=O,,15.4 µM (active)
CN(C)C(=O)NC1(c2ccccc2)CCN(CC[C@@]2(c3ccc(F)c(F)c3)CN(C(=O)c3ccccc3)CCO2)CC1,-15.7% (inactive),
Cc1[nH]c(C)c(Cl)c(=O)c1Cl,8.34% [at 19 µM] (inactive),
CN(C)CCN(Cc1ccccc1)c1ccccn1,-16% [at 42.5 µM] (inactive),
O=C1OC(CN2CCOCC2)CN1/N=C/c1ccc([N+](=O)[O-])o1 (stereo not given),-17.6% [at 42.5 µM] (inactive),
CCCCCCCCCCCCCCOS(=O)(=O)O,-15% (inactive),
CN1Cc2cc(C(=O)N3CCC(C4CCNCC4)CC3)ccc2NC(CC(=O)O)C1=O (stereo not given),-2.53% [at 42.5 µM] (inactive),
C[N+]1(CC2COC(c3ccccc3)(C3CCCCC3)O2)CCCCC1 (stereo not given),1.26% [at 42.5 µM] (inactive),
CN(C)CCOC(c1ccccc1)c1ccc(Br)cc1 (stereo not given),-14% [at 42.5 µM] (inactive),
CCOC(=O)C(O)c1ccccc1 (stereo not given),6.28% [at 42.5 µM] (inactive),
CC(=O)c1cccc([N+](=O)[O-])c1,3.11% (inactive),
O=S(=O)(Oc1ccc(Cl)cc1)c1ccccc1,4.62% (inactive),
C/C=C(/C(=C/C)c1ccc(OC(C)=O)cc1)c1ccc(OC(C)=O)cc1,-7.78% [at 42.5 µM] (inactive),
C/C=C/C=C/CO,-0.685% (inactive),
O=C(OCCc1ccccc1)c1ccccc1,-1.66% (inactive),
CCOC(=O)Cc1cccc2ccccc12,0.0248% (inactive),
CCOc1ccc(N=Nc2ccc(/C=C/c3ccc(N=Nc4ccc(OCC)cc4)cc3S(=O)(=O)O)c(S(=O)(=O)O)c2)cc1,,21.4 µM (active)
CCOC(=O)C(F)(F)F,0.404% (inactive),
CCCCCCCCCCCCCCCCCCOS(=O)(=O)O,-11.7% (inactive),

SMILES,"activity change, negative = cytotoxicity",Potency
C=CCOC(=O)CCC1CCCCC1,1.08% (inactive),
CC/C=C\CCOC(=O)CC,5.49% (inactive),
CC(=O)[O][Al][O]C(C)=O,2.08% (inactive),
Cc1ccc(C(=O)Oc2ccc(C(O)CNC(C)(C)C)cc2OC(=O)c2ccc(C)cc2)cc1 (stereo not given),-0.162% [at 42.5 µM] (inactive),
Nc1ccc(S(=O)(=O)Nc2ccccc2)cc1,1.62% [at 42.5 µM] (inactive),
CC1CCC(=O)C1=O (stereo not given),0.692% (inactive),
Nc1ccc([N+](=O)[O-])c(C(F)(F)F)c1,-7.27% [at 42.5 µM] (inactive),
COc1cc2nc(N3CCN(C(=O)C4COc5ccccc5O4)CC3)nc(N)c2cc1OC (stereo not given),-14% [at 42.5 µM] (inactive),
C=CC(=O)OCCOc1ccccc1,-8.41% (inactive),
CCOc1ccc(O)cc1,-0.885% (inactive),
Cc1ccc(C(C)OC(=O)C2(C)CCC(C(=O)O)C2(C)C)cc1 (stereo not given),-2.6% [at 42.5 µM] (inactive),
CCCCC1=NC2(CCCC2)C(=O)N1Cc1ccc(-c2ccccc2-c2nn[nH]n2)cc1,-21.9% [at 42.5 µM] (inactive),
C[C@H]1C[C@H]2[C@@H]3CCC4=CC(=O)C=C[C@]4(C)[C@@]3(Cl)[C@@H](O)C[C@]2(C)[C@@]1(O)C(=O)CO,0.612% [at 42.5 µM] (inactive),
C/C(=C(\CCOP(=O)(O)O)SC(=O)c1ccccc1)N(C=O)Cc1cnc(C)nc1N,5.24% [at 8.39 µM] (inactive),
O=S(c1cc(Cl)cc(Cl)c1O)c1cc(Cl)cc(Cl)c1O,-3.57% [at 42.5 µM] (inactive),
C=C(C)C(=O)OCC,6.97% (inactive),
Cc1oc2c(NC(=O)c3c(Cl)cccc3Cl)cccc2c1C(C)(C)O,-22.8% (inactive),
CN(C)c1ccc(CCO)cc1,-13.4% (inactive),
CCn1cc(C(=O)O)c(=O)c2cnc(N3CCNCC3)nc21,5.48% [at 42.5 µM] (inactive),
C=C1[C@H]2CC[C@@H]3[C@H]2C(C)(C)CCC[C@]13C,-6.12% (inactive),
